# Assay results: ChEMBL document CHEMBL3988442, “University of Dundee, Small-Polar-MMV Screening Library” (2021)
# About 1,000 (1.4%) of roughly 69,000 compounds showed an effect of 50% or more. Many of the other results were omitted from the sample, so strong results are more common in it than they were.
# System: Leishmania donovani
# Experiment: Leishmania intramacrophage assay
# Format: functional, organism-based
# Design: scale not given: in the data most compounds retested in dose-response had high values
structure (smiles),measurement,setting,value
Cl.c1cnc(Nc2cncc(C3CCCN3)n2)cn1 (stereo not drawn),Percent Effect,"30.3 µM, […]",5.876%
Cc1cnc(N2CCC3(CC2)CC(NC(=O)N(C)C)CO3)nc1 (stereo not drawn),Percent Effect,"30.3 µM, […]",5.267%
O=C(NCC1CC1)c1cc2c(s1)CCN2c1ncccn1,Percent Effect,"30.3 µM, […]",54.07%
CCCNC(=O)c1cc2c(s1)CCN2c1ncccn1,Percent Effect,"30.3 µM, […]",24.35%
O=C(NCCN1CCCC1)c1cc2c(s1)CCN2c1ncccn1,Percent Effect,"30.3 µM, […]",35.65%
COc1ccc(CCN2C(=O)O[C@@H]3CN(C4CCSCC4)C[C@@H]32)cc1,Percent Effect,"30.3 µM, […]",4.59%
COc1cccn(C(C)C(=O)NC2CCCC2)c1=O (stereo not drawn),Percent Effect,"30.3 µM, […]",28.93%
COc1cc(CN2CCCC2c2cccc(F)c2)cc(OC)c1OC (stereo not drawn),Percent Effect,"30.3 µM, […]",4.07%
COc1cccc(CN2CCCC2c2cccc(F)c2)c1OC (stereo not drawn),Percent Effect,"30.3 µM, […]",48.24%
COc1ccc(CN2CCCC2c2cccc(F)c2)c(OC)c1OC (stereo not drawn),Percent Effect,"30.3 µM, […]",53.41%
Cc1cccc(OC2CCN(Cc3ncc[nH]3)CC2)c1,Percent Effect,"30.3 µM, […]",-10.49%
O=C1CC(NCc2ncc[nH]2)CN1CCc1cccc(Cl)c1 (stereo not drawn),Percent Effect,"30.3 µM, […]",87.49%
COc1cc(OC)cc(N2CCC(NCc3cc[nH]n3)C2)c1 (stereo not drawn),Percent Effect,"30.3 µM, […]",11.55%
Clc1cc(Cl)cc(CN2CCC(NCc3ncc[nH]3)CC2)c1,Percent Effect,"30.3 µM, […]",84.31%
Cc1nc[nH]c1CNC1CC(=O)N(CCc2cccc(Cl)c2)C1 (stereo not drawn),Percent Effect,"30.3 µM, […]",-19.6%
Clc1cc(Cl)cc(CN2CCC(NCc3cc[nH]n3)CC2)c1,Percent Effect,"30.3 µM, […]",71.72%
Clc1cccc(N2CCC(NCc3ncc[nH]3)C2)c1 (stereo not drawn),Percent Effect,"30.3 µM, […]",26.13%
COc1ccc(CCN2CC(NCc3ncc[nH]3)CC2=O)cc1 (stereo not drawn),Percent Effect,"30.3 µM, […]",17.72%
Brc1ccc(CN2CCC(NCc3ncc[nH]3)CC2)cc1,Percent Effect,"30.3 µM, […]",85.49%
CN1CCN(Cc2cccc(NCc3ncc[nH]3)c2)CC1,Percent Effect,"30.3 µM, […]",3.083%
Clc1cccc(N2CCC(NCc3cc[nH]n3)C2)c1 (stereo not drawn),Percent Effect,"30.3 µM, […]",14.09%
O=C1CC(NCc2ccncc2)CN1CCc1cccc(Cl)c1 (stereo not drawn),Percent Effect,"30.3 µM, […]",37.94%
O=c1cnc2ccccc2n1CCCn1cccn1,Percent Effect,"30.3 µM, […]",-23.4%
Cc1cc(O)c(OCC(=O)/N=c2\[nH]cc(C)s2)cn1,Percent Effect,"30 µM, 30.03 µM",13.79%
CC(=O)Nc1nc(C(=O)N2CCCC2c2noc(C3CC3)n2)cs1 (stereo not drawn),Percent Effect,"30.3 µM, […]",0.7706%
CN1CC(c2ccccc2)CC12CCN(C(=O)c1cccnc1)CC2 (stereo not drawn),Percent Effect,"30.3 µM, […]",13.25%
CC(C)n1ccnc1C1CCN(C(=O)C2COc3ccccc3O2)CC1 (stereo not drawn),Percent Effect,"30 µM, 30.03 µM",-2.599%
Cc1cc(C)nc(NCCC(=O)Nc2ccc(Cn3cncn3)cc2)n1,Percent Effect,"30.3 µM, […]",18.2%
COc1cc(N2CC[C@@H]3O[C@@H](c4ccnc(C)n4)C[C@H]3C2)ncn1,Percent Effect,"30.3 µM, […]",16.01%
Cc1ccc(N2CC[C@@H]3O[C@@H](c4ccncn4)C[C@H]3C2)nn1,Percent Effect,"30.3 µM, […]",12.48%
COc1cc(N2CC[C@@H]3O[C@@H](c4ccncn4)C[C@H]3C2)ncn1,Percent Effect,"30.3 µM, […]",101.1%
CC(=O)Nc1ncc(S(=O)(=O)Nc2ccccc2)s1,Percent Effect,"30.3 µM, […]",-54.24%
CCc1nnc(CNC2CCCN(Cc3noc(C4CC4)n3)C2)o1 (stereo not drawn),Percent Effect,30 µM,-1.291%
CCOCCOc1ccc(S(=O)(=O)N2CCc3c(nc[nH]c3=O)C2)cc1,Percent Effect,"30.3 µM, […]",59.04%
O=c1[nH]cnc2c1CCN(S(=O)(=O)c1ccc(OC(F)(F)F)cc1)C2,Percent Effect,"30.3 µM, […]",24.26%
O=c1[nH]cnc2c1CCN(S(=O)(=O)c1ccc(Cl)cc1)C2,Percent Effect,"30.3 µM, […]",10.57%
CC(=O)c1cn(CCC(=O)NCCC(=O)O)c2ccccc12,Percent Effect,"30 µM, 30.03 µM",18%
CN(C)c1cccc(C(=O)N2CCn3c(nnc3-c3ccccc3)C2)c1,Percent Effect,"30.3 µM, […]",3.878%
O=C1Nc2ccccc2CN(CC2CC2)C12CCNC2 (stereo not drawn),Percent Effect,"30.3 µM, […]",19.67%
O=C1Nc2ccccc2CN(CC2CCCC2)C12CCNC2 (stereo not drawn),Percent Effect,"30.3 µM, […]",67.89%
CCCN1Cc2ccccc2NC(=O)C12CCNC2 (stereo not drawn),Percent Effect,"30.3 µM, […]",13.56%
O=C1Nc2ccccc2CN(C/C=C/c2ccccc2)C12CCNC2 (stereo not drawn),Percent Effect,"30.3 µM, […]",95.58%
O=C1Nc2ccccc2CC12CCCN2Cc1ccc(F)cc1 (stereo not drawn),Percent Effect,"30.3 µM, […]",-31.7%
O=C1Nc2ccccc2CNC12CCN(CC1CCCC1)CC2,Percent Effect,"30.3 µM, […]",-1.284%
CC(C)NC(=O)Nc1ccc(-c2nc(C(C)C)no2)cc1,Percent Effect,"30.3 µM, […]",-3.03%
Cc1cc2[nH]cc(C(=O)N3CCCCC3c3ccc(F)cc3)c(=O)n2n1 (stereo not drawn),Percent Effect,"30.3 µM, […]",54.57%
Cc1nc2[nH]cc(C(=O)N3CCCCC3c3ccc(F)cc3)c(=O)n2n1 (stereo not drawn),Percent Effect,"30.3 µM, […]",-11.65%
Cc1cc(=O)c(C(=O)N2CCCCC2c2ccc(F)cc2)c[nH]1 (stereo not drawn),Percent Effect,"30.3 µM, […]",7.21%
COc1c(CNCCNC(=O)c2ccco2)c(C)nn1C,Percent Effect,"30 µM, 30.03 µM",1.036%
CCn1nc(C)c2ccn(CC(=O)NCCCOC)c(=O)c21,Percent Effect,"30.3 µM, […]",6.815%
Cc1cc(C(=O)N2CCCC(c3nccn3Cc3cscn3)C2)on1 (stereo not drawn),Percent Effect,"30.3 µM, […]",7.716%
Cc1nc2ccccn2c1CN1C[C@@H](CN(C)C)[C@@H](CO)C1,Percent Effect,"30.3 µM, […]",28.56%
COc1ccccc1OC1CN(C(=O)Cc2c(C)nc3ccccn23)C1,Percent Effect,"30.3 µM, […]",42.17%
Cc1nc2ccccn2c1CN1C[C@@H](CN2CCOCC2)[C@@H](CO)C1,Percent Effect,"30.3 µM, […]",60.75%
Cc1nc2ccccn2c1CN1C[C@@H](CN(C)CCO)[C@@H](CO)C1,Percent Effect,"30.3 µM, […]",17.46%
Cc1nc(CN2C[C@@H](CN3CCOCC3)[C@@H](CO)C2)c2ccccn12,Percent Effect,"30.3 µM, […]",-8.953%
Cc1ccccc1OC1CN(Cc2c(C)nc3ccccn23)C1,Percent Effect,"30.3 µM, […]",56.4%
CC(C)CCc1nc(CNCC2CN(C)CCO2)cs1 (stereo not drawn),Percent Effect,30 µM,42.41%
CCN1C(=O)C2(CCOCC2)c2cc(NC(=O)c3cc(C)n[nH]3)ccc21,Percent Effect,"30.3 µM, […]",7.521%
Cc1nonc1CC(=O)N1CCC2(CCCN(C3CCOCC3)C2=O)C1 (stereo not drawn),Percent Effect,"30.3 µM, […]",40.04%
O=C(c1c[nH]nn1)N1CCCC1C1CCCCC1 (stereo not drawn),Percent Effect,"30.3 µM, […]",34.69%
Cc1cc(C)n(C2CCN(S(=O)(=O)N3CCOCC3)CC2)n1,Percent Effect,"30.3 µM, […]",-18.5%
CN(C)C(CNC(=O)c1cccc(-n2cnnn2)c1)c1ccccc1Cl (stereo not drawn),Percent Effect,"30 µM, 30.03 µM",-12.85%
O=C(NCC(O)c1ccccc1Cl)c1cccc(-n2cnnn2)c1 (stereo not drawn),Percent Effect,"30 µM, 30.03 µM",18.08%
CN(C)C(CNC(=O)c1ccc(-n2cnnn2)cc1)c1ccccc1Cl (stereo not drawn),Percent Effect,"30.3 µM, […]",52.55%
Cc1ncc(CNCCO)c2cc(C(=O)c3ccc(Br)cc3)oc12.Cl,Percent Effect,"30.3 µM, […]",52.55%
Cc1ncc(CNC(C)(C)CO)c2cc(C(=O)c3ccc(Br)cc3)oc12,Percent Effect,"30.3 µM, […]",44.76%
Cc1ncc(CNCC(C)O)c2cc(C(=O)c3ccc(Br)cc3)oc12.Cl (stereo not drawn),Percent Effect,"30.3 µM, […]",46.85%
